FBW7 act – human FBW7 E3 ligase activation, primary screen | AlphaScreen FBW7–phospho-cyclin E peptide binding, activator screen | Q969H0 | normalized activity (activation), % at 26.1 µM | actives 0.13% (n = 650,000); in the data active = normalized activity above about 1.9%;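 also: purified mutant Fbw7 with reduced substrate affinity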
GPR151 ag – activators of human GPR151 | Q8TDV0 | PathHunter beta-arrestin GPR151 cells, luminescence | activation, % at 11.2 µM | actives 1% (n = 650,000); in the data active = activation above about 4.9%;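 also: 0% = median of compound wells and 100% = cells with positive control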
Target sequence (Q8TDV0 whole entry, looked up): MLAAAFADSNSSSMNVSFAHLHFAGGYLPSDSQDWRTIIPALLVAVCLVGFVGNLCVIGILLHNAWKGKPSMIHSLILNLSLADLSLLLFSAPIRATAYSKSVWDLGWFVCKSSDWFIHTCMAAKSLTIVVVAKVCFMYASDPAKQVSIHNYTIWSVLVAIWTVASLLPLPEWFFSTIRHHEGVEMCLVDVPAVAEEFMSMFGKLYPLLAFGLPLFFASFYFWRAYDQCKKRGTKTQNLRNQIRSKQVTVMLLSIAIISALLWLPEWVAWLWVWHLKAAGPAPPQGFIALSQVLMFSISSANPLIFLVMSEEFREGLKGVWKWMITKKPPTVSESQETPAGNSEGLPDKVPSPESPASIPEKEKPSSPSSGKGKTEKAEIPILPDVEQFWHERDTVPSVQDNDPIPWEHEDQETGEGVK
MITF primary – human MITF inhibition, primary screen | actives 0.91% (n = 650,000) | AlphaScreen MITF homodimerization, bead proximity signal | O75030 | inhibition, % at 2.6 µM; in the data active = inhibition above about 50%;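 also: 0% = vehicle wells with protein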
TEAD-YAP inh – TEAD-YAP interaction inhibition; actives 1.4% (n = 640,000); HEK-TIYL cells, TEAD-Gal4/YAP UAS-luciferase luminescence; inhibition, % at 9.12 µM; in the data active = inhibition above about 32%;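 also: 0% = median of test compound wells and 100% = reference inhibitor wells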
GPR151 confirm – human GPR151 activation, confirmation screen; shares compounds with GPR151 ag; GPR151 PathHunter beta-arrestin cells, luminescence, 90 min; % of EA-reagent control over plate median; activation, % at 11.2 µM; 6,700 tested, under 10 active; AID 1508609;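 active = mean percent activation across replicates above the confirmation screen cutoff of 4.91%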
GPR119 ag – activates human GPR119 in a GPR151 counter-screen; shares compounds with GPR151 ag; GPR119 PathHunter beta-arrestin cells, luminescence, 90 min; 0 = compound-well median, 100 = enzyme-acceptor control; activation, % at 11.2 µM; actives 0.3% (n = 6,700);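 active = mean percent activation in the counterscreen above 29.09%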;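 also: counterscreen on off-target GPR119 to flag nonselective hits from the GPR151 activator screen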
* marks the source's active call; other numbers are inactive results; / = no result given; ! = not confirmed by another sample. Only some compounds are listed: those with a hit (about 3.5% of all), similar ones and a draw of the others.

SMILES | FBW7 act | GPR151 ag | MITF primary | TEAD-YAP inh | GPR151 confirm | GPR119 ag
COc1cc(NC(=O)C2CCCCC2)c2ncccc2c1 | 0.0 | 5.3* | 4.6 | 4.7 | -0.1 | 6.3
COc1ccc(-c2nnc(SCC(=O)Nc3ccc(F)c(Cl)c3)o2)cc1 | -0.1 | 5.0* | -3.8 | -45.9 | 0.1 | -7.9
COc1ccc(-c2nnc(NC(=O)c3ccccc3C)s2)c(OC)c1 | 0.0 | 5.8* | 7.1 | 0.7 | 1.1 | -0.1
CC(=O)c1ccc(NC(=O)c2ccc3c(c2)C(=O)N(c2ccc(C)c(C)c2)C3=O)cc1 | 0.0 | -0.5 | 5.1 | -8.3 | / | /
Cc1nc2ccccc2c(=O)n1N(C1=CC=CCC1)c1ccccc1 | 0.2 | -1.1 | -4.0 | -5.5 | / | /
CC(C)(C)c1ccc(NC(=O)COC(=O)c2ccc([N+](=O)[O-])s2)cc1 | -0.2 | 6.1* | -5.0 | -9.8 | -0.8 | -6.2
CC(=O)COc1ccc2c(oc(=O)c3ccccc32)c1C | -0.1 | 7.0* | -8.0 | -75.2 | 0.4 | 12.9
Cc1ccc2c(c1)C(=C(C#N)C#N)C=C(c1cccs1)O2 | -0.1 | 5.3* | 1.0 | -8.7 | 0.2 | 9.8
COc1cccc2ccc(CN3CCN(C4CCN(C(C)C)CC4)C(CCO)C3)nc12 (centres undefined) | -0.2 | 9.0* | -1.8 | -3.1 | -0.8 | -1.8
COc1ccc2cc(C3CC(c4ccc(C)cc4)=NN3C(=O)c3ccccc3Cl)c(Cl)nc2c1 (centres undefined) | 0.2 | -1.4 | -357.2 | -15.8 | / | /
O=[N+]([O-])c1cccc(CN2CCCCCCC2)c1 | 0.0 | -0.5 | 42.3 | -13.2 | / | /
CCOc1ccc(/C(O)=C2\C(=O)C(=O)N(c3nc(C)c(C(=O)OC)s3)C2c2ccc(C)cc2)cc1C (centres undefined) | -0.1 | 5.0* | 6.7 | -2.3 | -0.6 | 0.2
O=C(NC1CC1)C1CCC(=O)N1C1CCCCC1 (centres undefined) | -0.1 | 8.5* | 12.0 | -0.4 | -1.0 | -8.1
COc1cccc(C2c3c(oc4ccc(C)cc4c3=O)C(=O)N2CCN2CCOCC2)c1 (centres undefined) | 0.2 | 1.0 | -5.8 | -17.6 | / | /
COC(=O)C(Sc1cc2c(cc1O)OCO2)(C(F)(F)F)C(F)(F)F | -0.3 | 5.3* | 4.6 | 2.6 | 0.0 | 1.0
CS(=O)(=O)N(CC(=O)Nc1cccc(F)c1)Cc1ccccc1 | -0.2 | 6.3* | 12.0 | 22.5 | 0.2 | -0.6
O=C(N/C(=C\c1cccc([N+](=O)[O-])c1)C(=O)N1CCOCC1)c1ccco1 | -0.1 | 6.9* | 6.0 | 4.4 | 0.8 | 4.3
CN1CCN(C(=O)c2cc3ccccc3nc2Cl)CC1 | -0.1 | 8.0* | 4.6 | 3.9 | -0.9 | -4.7
CC1(C)CC(=O)C2=C(C1)Nc1ccccc1NC2c1cc(O)ccc1O (centres undefined) | 0.0 | 0.4 | 6.8 | -7.8 | / | /
COc1ccc2c(=O)cc(C(Cl)(Cl)Cl)oc2c1 | 0.0 | -0.7 | 3.2 | 14.7 | / | /
O=C(Nc1cccc(C(F)(F)F)c1)Nc1nnc(N2CCCC2)s1 | -0.1 | 5.9* | -0.5 | -0.5 | 0.3 | -0.8
O=C(c1ccc2c(c1)N(Cc1ccccc1)C(=O)CS2)N1CCOCC1 | 0.0 | 0.1 | -0.2 | 11.4 | / | /
Oc1ccc(CCNc2nc(Nc3ccncc3)nc3nc[nH]c23)cc1 | 0.1 | -0.8 | -1.6 | 15.8 | / | /
Cc1ccc(-c2nc(C3CCCN3C(=O)CCCC(=O)O)n3ccccc23)cc1 (centres undefined) | -0.6 | 5.5* | 3.7 | -13.2 | 0.2 | -2.3
CCSCCOC(=O)C1=C(C)NC2=C(C(=O)CC(c3ccccc3Cl)C2)C1c1ccc(O)c(OC)c1 (centres undefined) | 0.1 | -0.5 | 2.6 | 9.9 | / | /
SMILES | FBW7 act | GPR151 ag | MITF primary | TEAD-YAP inh | GPR151 confirm | GPR119 ag
Cc1nccn1-c1ccc(NC(=O)C2CCCN(C3CCSCC3)C2)cc1 (centres undefined) | 0.1 | 6.8* | -22.5 | 12.5 | 1.1 | -3.0
O=C(CNCCCN1CCOCC1)Nc1ccccc1 | -0.3 | 0.0 | 49.9 | 2.5 | / | /
COc1ccccc1CNC(=O)CC1C(=O)NCCN1CCC(C)C (centres undefined) | 0.0 | 5.8* | 1.7 | -0.2 | 0.2 | 0.1
CC1=C(C(=O)Nc2nc3ccccc3s2)C(c2ccc(Br)cc2)C2=C(CC(C)(C)CC2=O)N1 (centres undefined) | 0.1 | 0.2 | -13.4 | 1.9 | / | /
Cc1ccc(CSc2nc3[nH]ncc3c(=O)n2-c2cccc(C)c2)cc1 | -0.1 | 9.0* | 4.3 | -10.2 | 0.5 | 9.9
CC(C)=CCN1CCN(Cc2ccc3nonc3c2)CC1CCO (centres undefined) | 0.1 | 5.4* | 2.7 | 3.0 | -0.8 | -19.9
COc1ncccc1C(=O)N1CCC2(CCC(CNC(=O)c3ccccc3F)O2)CC1 (centres undefined) | 0.3 | 0.4 | -4.8 | 1.9 | / | /
c1cc(-c2cncc(N3CCOCC3)c2)nc(Nc2ccc(-n3cncn3)cc2)n1 | 0.7 | -1.7 | 15.9 | 7.8 | / | /
O=C(O)c1cc(N2C(=O)C3C4C=CC(C4=C(c4ccccc4)c4ccccc4)C3C2=O)ccc1Cl (centres undefined) | -0.1 | 5.1* | -5.9 | 1.2 | -0.1 | 5.1
O=C(NCCN1CCCCCC1)c1ncoc1-c1ccc(Cl)cc1 | -0.4 | 5.9* | -20.0 | 6.3 | 0.3 | 10.3
Cc1nc2c(C(=O)N3CCCC3)c[nH]n2c(=O)c1Cc1ccccc1F | 0.3 | -0.6 | -50.3 | 5.8 | / | /
COc1ccc(NC(=S)Nc2ccc(S(=O)(=O)N3CCOCC3)cc2)c(OC)c1 | -0.1 | 5.2* | 5.9 | 5.4 | 0.8 | 3.6
CCOc1ccccc1N1C(=O)NC(=O)/C(=C/c2ccco2)C1=O | -0.5 | 1.1 | 38.5 | -3.5 | / | /
O=C(NCc1n[nH]c(=S)n1-c1ccccc1Cl)c1ccccc1F | -0.1 | 6.7* | 2.0 | 3.6 | 1.6 | 2.6
O=C(CN1CCSc2ccccc21)NCc1ccc(F)cc1 | 0.5 | -0.8 | 15.7 | -1.4 | / | /
c1ccc(Nc2ccnc(Nc3ccc(N4CCOCC4)cc3)n2)cc1 | -0.3 | -0.2 | 7.2 | 0.6 | / | /
CC(C)=CCC[C@@H](C)C1CC[C@@]2(C)C3=C(CC[C@]12C)[C@@]1(C)CCC(O)C(C)(C)[C@@H]1CC3 (some centres undefined) | 0.0 | 7.7*! | -0.7 | 6.5 | 0.5 | 10.7
Cc1c(Br)c(C(F)(F)F)nn1CC(=O)Nc1cccc(O)c1 | 0.1 | 10.0* | -11.9 | -0.8 | 1.4 | 10.4
Cc1ccccc1OCC(=O)NNC(=O)C(F)(F)F | 0.1 | 5.1* | -0.9 | -2.6 | 0.1 | -0.9
CCN1C(=O)N(c2ccccc2)S(=O)(=O)c2ccccc21 | -0.1 | 1.7 | -10.4 | -9.4 | / | /
COc1ccccc1N1CCN(S(=O)(=O)c2cc(C(=O)Nc3ccccc3Cl)ccc2F)CC1 | 0.2 | -1.7 | 4.2 | -7.9 | / | /
Cc1sc2ncnc(NCc3ccncc3)c2c1C | -0.1 | 1.0 | 1.9 | -0.1 | / | /
Cc1ccccc1-c1coc2cc(O)ccc2c1=O | -0.2 | 1.6 | -17.6 | -10.2 | / | /
COCCn1c(C)cc(/C=C2/C(=O)NC(=O)N(C3CCCCC3)C2=O)c1C | -0.2 | 7.0* | 8.4 | 8.8 | -0.7 | -11.7

Screens (PubChem)
